Results from PubChem BioAssay (NCI).
The panel holds about 83,000 compounds, 20% with a hit somewhere; the sample as a whole holds those more often.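 Activity criterion: percent growth below 10, measured after cells in 96-well plates were exposed to a single compound concentration for 48 hours.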 A number with no mark means an inactive call. The source made the active and inactive calls.

How the values were obtained:
Assay in all cases: NCI-60 one-dose screen, 48 h (100 = growth as untreated, 0 = no growth, -100 = all killed)
NCI-H23 lung = details: 10 µM unless noted
NCI-H226 lung = details: 10 µM unless noted
NCI-H322M lung = details: 10 µM unless noted
HOP-62 NSCLC = details: 10 µM unless noted
NCI-H460 lung = details: 10 µM unless noted
HOP-92 NSCLC = details: 10 µM unless noted
NCI-H522 lung = details: 10 µM unless noted
A549/ATCC NSCLC = details: 10 µM unless noted
786-0 renal = details: 10 µM unless noted
COLO 205 colon = details: 10 µM unless noted
DU-145 prostate = details: 10 µM unless noted
MALME-3M melanoma = details: 10 µM unless noted
MDA-MB-231 breast = details: 10 µM unless noted
RXF 393 renal = details: 10 µM unless noted
SF-268 CNS = details: 10 µM unless noted
SF-295 CNS = details: 10 µM unless noted
SF-539 CNS = details: 10 µM unless noted
UACC-257 melanoma = details: 10 µM
M14 melanoma = details: 10 µM unless noted
K-562 leukemia = details: 10 µM unless noted

SMILES | growth (NCI-H23 lung) | growth (NCI-H226 lung) | growth (NCI-H322M lung) [%] | growth (HOP-62 NSCLC) | growth (NCI-H460 lung) | growth (HOP-92 NSCLC) | growth (NCI-H522 lung) | growth (A549/ATCC NSCLC) [%] | growth (786-0 renal) | growth (COLO 205 colon) | growth (DU-145 prostate) | growth (MALME-3M melanoma) | growth (MDA-MB-231 breast) | growth (RXF 393 renal) | growth (SF-268 CNS) | growth (SF-295 CNS) | growth (SF-539 CNS) | growth (UACC-257 melanoma) | growth (M14 melanoma) | growth (K-562 leukemia)
O=[N+]([O-])c1cc(S(=O)(=O)OCC2CO2)ccc1Cl (centres undefined) | 96% | 110% | 82.2 | 111% | 109% | 125% | 85.9% | 101 | 106% | 117% | 101% | 98.1% | 132% | 103% | 94.3% | 101% | 106% | 100% | 95.1% | –
O=S(=O)(NCCCNc1nccc(-c2c(-c3ccc(O)cc3)nc3sccn23)n1)c1ccc(F)cc1 | 1.81% (active) | 3.13% (active) | 17.6 | 10% | 1.37% (active) | 12.3% | -1.49% (active) | 15.9 | 16.4% | 1.03% (active) | 10.6% | – | 7.09% (active) | -12.7% (active) | 17.8% | -34.9% (active) | 0.696% (active) | 4.9% (active) | -26.2% (active) | 7.51% (active)
CN=S(=O)(NC(=O)c1ccc(Cl)cc1Cl)c1ccc(Br)s1 (centres undefined) | 104% | 93.8% | 113 | 105% | 98.6% | 65.9% | 102% | 89.5 | 105% | 121% | 111% | – | 104% | 103% | 109% | 101% | 97% | 92.5% | 106% | 104%
COc1cc(/C=C2\CCCC3=C2N=C2SC(C)=NN2C3c2cc(OC)c(OC)c(OC)c2)cc(OC)c1OC (centres undefined) | 23.2% | 27.7% | 28.5 | -0.72% (active) | -13.9% (active) | 91.9% | 81% | 39.9 | 34.5% | 19.2% | 4.69% (active) | – | -39.6% (active) | 24.2% | 9.86% (active) | 5.96% (active) | -21.6% (active) | 49.3% | 10.6% | 6.05% (active)
CCC(c1ccc(OC)cc1)C(CC)c1ccc(OCC[N+](C)(C)C)cc1 (centres undefined) | 48.8% | 49.8% | 89.6 | 73.9% | 59% | 9.93% (active) | 35% | 74.3 | 88% | -74.7% (active) | 91.9% | 58% | – | 99.6% | 40.8% | 78.6% | 41.9% | – | 64% | 24.7%
Cc1cccc(-n2c(C)nc3ccc(NC(=O)NCCCl)cc3c2=O)c1 | 86.8% | 95.3% | 105 | 96% | 100% | 86% | 98.9% | – | 93.5% | 104% | 104% | 115% | 111% | 102% | 95.1% | 99.6% | 99% | 97.2% | 98.7% | 112%
COc1cc(CNC(=O)CSc2nc3ccccc3c(=O)n2Cc2cc(OC)c(OC)c(OC)c2)cc(OC)c1OC | 105% | 94.5% | 95.4 | 94% | 108% | 106% | 81.2% | – | 101% | 105% | 108% | 97.5% | 94.4% | 97.4% | 97.5% | 105% | 96.3% | 94.2% | 97.2% | –
CCCCCCCCCCC/C=C\C[C@H](O)C/C=C1/C(=O)C=C[C@@H]1C/C=C\CCCC(=O)OC | -25.2% (active) | -45.9% (active) | 69.8 | -16.1% (active) | -31.4% (active) | -13.6% (active) | -41.9% (active) | – | -3.32% (active) | -45.9% (active) | 13.3% | -2.61% (active) | -18.2% (active) | -72.8% (active) | 7.18% (active) | -16% (active) | -46.2% (active) | – | -31.9% (active) | 2.5% (active)
